According to the supplement of paper PMC6331611:
± gives the standard deviation of the averaged measurements. The full ranking holds about 1,600 compounds; the median of “normalized intracellular growth (luminescence, IQM-normalized) in RAW264.7 macrophages” is about 1, and the lowest 2% start at about 0.43. This excerpt belongs to a sample that is enriched for the lowest values.

System: Salmonella enterica serovar Typhimurium SL1344
Experiment: normalized intracellular growth (luminescence, IQM-normalized) in RAW264.7 macrophages (fraction of plate interquartile mean); higher = more bacterial growth (less inhibition)
Details: 10 µM

Row | SMILES | normalized intracellular growth (time point: T3 (3 h)) | normalized intracellular growth (time point: Tfinal (~6 h))
1 | CC(=O)[O][Hg][c]1ccccc1 | 0.575 ± 0.093 | 0.336 ± 0.15
2 | C[CH2][Hg][S]c1ccccc1C(=O)[O-].[Na+] | 0.4 ± 0.083 | 0.819 ± 0.26
3 | CCCCOC(=O)c1ccccc1C(=O)OCCCC | 1.029 ± 0.01 | 1.11 ± 0.15
4 | N=C1NC(=O)N2CC12 (stereo not given) | 1.051 ± 0.0073 | 0.853 ± 0.12
5 | C#CC(C)(O)CC (stereo not given) | 0.971 ± 0.038 | 0.758 ± 0.24
6 | O=[N+]([O-])OCC(CO[N+](=O)[O-])O[N+](=O)[O-] | 1.01 ± 0.044 | 0.68 ± 0.22
7 | Oc1cc(Cl)ccc1Oc1ccc(Cl)cc1Cl | 0.343 ± 0.083 | 0.256 ± 0.12
8 | CC[C@@H](C(=O)[C@@H](C)[C@@H](O)[C@H](C)[C@@H]1O[C@@H]([C@@H](CC)C(=O)O)CC[C@@H]1C)[C@H]1O[C@]2(C=C[C@@H](O)[C@]3(CC[C@@](C)([C@H]4CC[C@](O)(CC)[C@H](C)O4)O3)O2)[C@H](C)C[C@@H]1C | 1.06 ± 0.083 | 0.73 ± 0.13
9 | CC([C@H](O)c1ccccc1)N(C)C (stereo not given in full) | 0.977 ± 0.096 | 1.08 ± 0.12
10 | CC[C@H]1[C@@H]2C[C@H]3[C@@H]4N(C)c5ccccc5[C@]45C[C@@H]([C@@H]2[C@H]5O)N3[C@@H]1O | 1.07 ± 0.066 | 0.799 ± 0.035
11 | Oc1ccc(Cl)cc1 | 1.02 ± 0.017 | 1.13 ± 0.023
12 | O=C([O-])Cc1ccccc1.[Na+] | 1.15 ± 0.043 | 0.699 ± 0.11
13 | CC[C@@H](c1cccc(O)c1)[C@@H](C)CN(C)C | 1.09 ± 0.081 | 0.708 ± 0.38
14 | OC[C@@H](O)[C@H]1O[C@@H]2O[C@H](C(Cl)(Cl)Cl)O[C@@H]2[C@H]1O | 1.01 ± 0.039 | 1.07 ± 0.077
15 | CN1C[C@H](C(=O)N[C@]2(C)O[C@@]3(O)[C@@H]4CCCN4C(=O)[C@H](Cc4ccccc4)N3C2=O)C=C2c3cccc4[nH]cc(c34)C[C@H]21 | 1.03 ± 0.02 | 0.769 ± 0.38
16 | CC(O)CN1CCN(CC(=O)[O-])CCN(CC(=O)[O-])CCN(CC(=O)[O-])CC1.[Gd+3] (stereo not given) | 0.946 ± 0.083 | 1.23 ± 0.098
17 | C=C/C=C\CC1=C(C)[C@@H](OC(=O)[C@@H]2[C@@H](/C=C(\C)C(=O)OC)C2(C)C)CC1=O.C=C/C=C\CC1=C(C)[C@@H](OC(=O)[C@@H]2[C@@H](C=C(C)C)C2(C)C)CC1=O | 1.01 ± 0.014 | 0.938 ± 0.13
18 | Oc1ccc(Cl)cc1Cc1cc(Cl)ccc1O | 1.03 ± 0.02 | 0.859 ± 0.13
19 | CCN1C[C@]2(COC)[C@H](O)C[C@H](OC)[C@@]34[C@@H]5C[C@@]6(O)[C@H](OC(=O)c7ccccc7)[C@@H]5[C@@](OC(C)=O)([C@@H]([C@H](OC)[C@H]23)[C@@H]14)[C@@H](O)[C@@H]6OC | 0.971 ± 0.025 | 0.837 ± 0.045
20 | CCn1cc(C(=O)O)c(=O)c2cc3c(cc21)OCO3 | 0.923 ± 0.032 | 0.192 ± 0.011
